High-throughput results from PubChem.
This is a sample that favours compounds with a hit; in the whole collection about 10% have one here.
HP1b chromo inh = inhibitors of HP1-beta chromodomain binding to methylated histone tails. P83916. AlphaScreen HP1-beta / biotin-H3K9me3 peptide binding. Potency, µM (doses to about 114 µM), for the others: at the top dose activity change, negative = inhibition, hits mostly inhibitors. 0.56% of 390,000 active. AID 540317; also: nearly all actives have a fitted effect of over 70% in size
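Compound inhibition of the preformed complex between 50 nM HP1-beta and 50 nM biotinylated H3K9me3 peptide was read by AlphaScreen. Buffer was PBS pH 7.4 with 0.01% Tween-20. Incubations ran 30 min at room temperature, with 10 ug/mL donor/acceptor beads.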
BAZ2B inh = blocks human BAZ2B | Q9UIF8 | AlphaScreen BAZ2B-H3K14Ac peptide displacement | Potency, µM (top dose mostly 114 µM), for inactives: top-dose activity change, negative = inhibition, usual class: inhibitors | 4.4% of 360,000 active; also: % is scaled to controls: 0 for no effect and ±100 for the full control effect; nearly all actives have a fitted effect of over 60% in size
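Protein-peptide AlphaScreen: BAZ2B 50 nM, b-H3K14Ac 50 nM, 1x PBS pH 7.4 + 0.01% Tween-20. Preincubation 30 min RT; cpd 30 min RT (top 110 uM); beads 20 min RT, light-protected.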
JMJD2A Tudor inh = JMJD2A Tudor domain (human) inhibition | AlphaScreen JMJD2A-Tudor / H3K4me3 peptide binding | AID 504339 | 4.4% of 390,000 active | O75164 | Potency, µM (series often up to 114 µM), without a hit: at the top dose activity change, negative = inhibition, hits mostly inhibitors; also: % is scaled to controls: 0 for no effect and ±100 for the full control effect; nearly all actives have a fitted effect of over 50% in size
GLS inhibitor = blocks human kidney-isoform glutaminase activity; 0.21% of 410,000 active; Potency, µM (series often up to 45.5 µM), for the others: at the highest dose activity change, negative = inhibition, actives largely listed as inhibitors; GLS enzymatic activity, qHTS titration; AID 624170; also: % is scaled to controls: 0 for no effect and ±100 for the full control effect
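hKGA in 45 mM KH2PO4 (pH 8.2), 0.02% Tween-20 with compound, then 1mM L-Glutamine (stock as added) plus glutamate oxidase/HRP/Amplex red coupling mix. Fluorescence read initially and after 30 min at RT; signal change reflects glutamate formation.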
G9a inh = G9a (human) methyltransferase inhibition. Q96KQ7. G9a H3K9 monomethylation, AlphaScreen, 2 h. Potency, µM (series often up to 102 µM), inactives show at the highest dose activity, negative = inhibition, usual class: inhibitors. 8.8% of 350,000 active. AID 504332; also: % is scaled to controls: 0 for no effect and ±100 for the full control effect; nearly all actives have a fitted effect of over 75% in size
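Using a bead-based AlphaScreen, monomethylated H3K9 product from 2 h room-temperature reactions (G9a 20 nM, peptide 500 nM, SAM 20 uM) was detected with 0.5 ug/mL rabbit anti-H3K9me1 antibody.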
The depositor's hits bear a star; ? = inconclusive; · = no result given; [ ] = another dose, or the depositor's remark. Calls follow the shape of the dose curve; as a rule, active = well fitted curve in the direction sought with a large enough effect; inconclusive = small, poorly fitted or top-dose-only effect, or another doubt; inactive = no such curve, though single readings can be large; an effect the other way counts as inactive or inconclusive. Potency is read from the fitted curve at half-maximal effect.

SMILES	HP1b chromo inh	BAZ2B inh	JMJD2A Tudor inh	GLS inhibitor	G9a inh
NC(C(=O)O)C(O)c1ccc(O)c(O)c1 (stereo not given)	·	·	·	31%	1.1µM*
Cc1cc(C)nc(NS(=O)(=O)c2ccc(NC(=O)COc3ccc(Cl)cc3C)cc2)n1	40%	5%[57.1 µM]	-10%	0%	10µM*
O=C(NCCN1CCOCC1)C1CCN(S(=O)(=O)N2CCCCC2)CC1	29%	-3%	-5%	-4%	-20%
CN1C(=O)/C(=C/c2cc(C(C)(C)C)c(O)c(C(C)(C)C)c2)NC1=S	42%	0%	0%	0%	13µM*
CC(=O)c1sc(NCc2ccccc2)nc1C	16%	?	-17%	-11%	71µM*
COc1ccc(OC)c(C2CC(=O)c3c([nH]c(C(=O)OCC4CCCO4)c3C)C2)c1 (stereo not given)	15%	?	-35%	-4%	-13%[59 µM]
O=C(Nc1cccnc1)c1ccc(Cl)c(S(=O)(=O)N2CCc3ccccc32)c1	-3%	-33%	-17%	9%	-39%
CSc1ccc2nnc(-c3cccc(F)c3)n2n1	17%	0%	-14%	-2%	40µM*
COc1ccc(C(=O)c2c(C(F)(F)F)oc3c2C(=O)c2ccccc2C3=O)cc1	?	7.9µM*	?	1%	7.9µM*
CCC(C)NCCOCCSc1ccc(Cl)cc1 (stereo not given)	?	79µM*	3.5µM*	4%	8.9µM*
O=C(CCN1C(=O)/C(=C/c2ccccc2F)SC1=S)Nc1ccccn1	0%	?	-21%	-3%	22%
Cc1ccc(/C=N/n2c(-c3ccncc3)n[nH]c2=S)s1	34%	-11%	3.5µM*	?	·
Cc1cccc(N=Nc2cn[nH]c2-c2ccco2)c1	?	20µM*	-11%[11.4 µM]	11%	?
Cc1ccc(C)c(OC(=O)CSc2nnc(-c3cccs3)o2)c1	3%	-3%	-16%	-5%	-32%[59 µM]
CN(C)c1ccc(/C=N/n2cnn(Cc3ccccc3Cl)c2=S)cc1	?	?	-22%	4%	4.5µM*
CCn1c(SCC(=O)NNC(=O)c2ccc(OC)cc2)nnc1C1CC1	5%	10%	?	-5%	19%
O=C(N/N=C/c1ccc(N2CCOCC2)o1)c1cccc(F)c1	-3%	2%	?	-4%	7.1µM*
CN(C(=O)Cn1ncc2c1-c1ccccc1OC2)c1ccc(Br)cc1	16%	-5%	-10%	4%	-2%[59 µM]
Cc1ccc2c(c1)C1C=CCC1C(C(=O)O)N2 (stereo not given)	·	6.3µM*	·	·	4µM*
CCNc1oc(COc2ccccc2F)nc1C#N	27%	-28%	-14%	-5%	40µM*
O=C(NCc1cccs1)[C@@H]1CCCN1S(=O)(=O)c1ccccc1F	-17%	·	-21%	-16%	·
CC1CCCN(C(=O)COC(=O)c2cc([N+](=O)[O-])ccc2N2CCOCC2)C1 (stereo not given)	-26%	5%	-21%	-1%	?
CCOC(=O)C1CCN(C/C=C/c2ccccc2[N+](=O)[O-])CC1	-16%	?	2.2µM*	-7%	·
CC(OC(=O)c1cc(=O)[nH]c2ccccc12)C(=O)Nc1ccccc1F (stereo not given)	36%	8%	3%	1%	32µM*
Cc1cc(C)nc(NC(=S)NC(=O)c2ccccc2F)n1	12%	·	?	1%	·
SMILES	HP1b chromo inh	BAZ2B inh	JMJD2A Tudor inh	GLS inhibitor	G9a inh
CCOCCCNS(=O)(=O)c1ccc(NC(=O)c2ccc(OC)c([N+](=O)[O-])c2)cc1	-15%	0%	11µM*	-5%	11%
COc1cccc(C(=O)N2CCC(N3CC(C)OC(C)C3)CC2)c1 (stereo not given)	?	50µM*	6.3µM*	0%	2.8µM*
CC1CN(C(=O)COc2ccc3ccccc3c2)CC(C)O1 (stereo not given)	26%	·	0%	-4%	·
O=C(CCCN1C(=O)/C(=C/c2ccccc2Cl)SC1=S)Nc1cccnc1	-17%	?	22µM*	-1%	-34%
CCOc1cc(C(=O)Nc2cc(C)on2)cc(OCC)c1OCC	20%	-2%	-15%	2%	-15%[12.7 µM]
CC(=O)c1ccc(S(=O)(=O)Nc2cccc(-n3cnnn3)c2)cc1	5%	50µM*	?	-17%	40µM*
COC(=O)c1cn(NC(=O)Cc2ccc(Cl)cc2)c(=O)c2ccccc12	19%	-5%	-14%	6%	20%[59 µM]
CSc1ccc(/C=N/NC(=O)c2ccc(C)c(C)c2)cc1	18%	50µM*	?	6%	-4%[59 µM]
COC(=O)c1ccc(OCCCCN2CC(C)OC(C)C2)cc1 (stereo not given)	?	79µM*	11µM*	-1%	2.8µM*
CC(C)c1ccccc1OCC(O)CN1CCN(S(=O)(=O)c2ccc([N+](=O)[O-])cc2)CC1 (stereo not given)	?	40µM*	20µM*	6%	35µM*
CCC(c1nnnn1CCOC)N1CCN(C(=O)c2ccco2)CC1 (stereo not given)	19%	50µM*	?	1%	·
CC#CCc1cc2ccccc2c(=O)o1	43%	-2%	-11%	1%	?
Cc1[nH]n(-c2ccccc2)c(=O)c1Sc1ccc(Cl)cc1	14%	-33%	-20%	-3%	?
O=C(Cc1n[nH]c(=O)c2ccccc12)Nc1cc(Cl)ccc1-n1cncn1	42%	13%	-4%	-8%	-6%
CCOc1cc(N2CCOCC2)c(OCC)cc1NC(=O)c1ccccc1C	-10%	?	?	-3%	?
Cc1cnc(C(=O)OCC(=O)NCc2ccccc2)cn1	29%	7%	-9%	3%	12%[12.7 µM]
Cc1c(C=NNc2ccccc2)[nH]c(=O)[nH]c1=O	42%	·	0%	0%	·
Cc1ccc(C(=O)N/N=C\c2ccc(-c3ccc([N+](=O)[O-])cc3)o2)cn1	18%	-9%	-9%	-7%	·
O=C1Cc2cc(NS(=O)(=O)c3ccc([N+](=O)[O-])cc3)cc3c2N1CCC3	-1%	-15%	-25%	16%	45µM*
O=C(CSc1nnc(CNC(=O)c2ccco2)o1)Nc1ccc(Br)cc1	24%	?	-2%	-1%	10µM*
O=C(Nc1ccc2nc(SCC(=O)N3CCCC3)sc2c1)c1ccccc1	41%	-5%	-3%	-13%	-6%[59 µM]
Cc1ccc(S(=O)(=O)Nc2cccc3cccnc23)c([N+](=O)[O-])c1	-7%	45µM*	?	67%	6%
Cc1cc(NS(=O)(=O)c2ccc(NS(=O)(=O)c3ccc(CC(C)C)cc3)cc2)nc(C)n1	49%	?	-6%	12%	?
